Assay outcomes as filed in PubChem.
A selection: hits, their analogues and other compounds. The true share with any hit is near 0.31%.
TRPML1 ag – qHTS for Agonists of the Human Mucolipin Transient Receptor Potential 1 (TRPML1); TRPML1-expressing cells, Ca2+ dye fluorescence, FDSS; actives 0.12% (n = 410,000); Mucolipin-1 (Homo sapiens), Q9GZU1; activation, % (test concentration not listed); in the data active means activation above about 50%; inconclusive means mostly about 30% to 49%; further: 0% is about no effect
Target sequence (Q9GZU1 whole entry, looked up): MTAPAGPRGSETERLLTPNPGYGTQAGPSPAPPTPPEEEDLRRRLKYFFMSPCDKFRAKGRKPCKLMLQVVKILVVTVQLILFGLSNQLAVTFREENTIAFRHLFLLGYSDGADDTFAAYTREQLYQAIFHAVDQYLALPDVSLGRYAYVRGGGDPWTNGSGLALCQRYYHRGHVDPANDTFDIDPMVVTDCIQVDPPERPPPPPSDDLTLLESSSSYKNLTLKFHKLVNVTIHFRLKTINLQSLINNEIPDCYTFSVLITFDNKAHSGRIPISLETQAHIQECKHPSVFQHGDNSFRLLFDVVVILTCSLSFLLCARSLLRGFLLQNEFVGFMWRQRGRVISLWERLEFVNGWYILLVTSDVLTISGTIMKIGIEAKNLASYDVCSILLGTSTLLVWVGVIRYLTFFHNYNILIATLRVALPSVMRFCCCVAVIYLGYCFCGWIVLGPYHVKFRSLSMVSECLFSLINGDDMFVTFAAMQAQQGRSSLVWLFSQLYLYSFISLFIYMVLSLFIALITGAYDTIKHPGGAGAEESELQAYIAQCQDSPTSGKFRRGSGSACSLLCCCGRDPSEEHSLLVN
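In this qHTS format, compounds were pin-transferred onto Ca8-dye-loaded TRPML1-DL cells induced with Tet overnight, and intracellular Ca2+ fluorescence was recorded kinetically for 110 s after a 10 s baseline. A subsequent 4uM final 54-4 (EC80) addition followed by a second 110 s read served as the antagonist phase.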
TRPV1 agonist – HTS Assay for Compounds that Act as Agonists of the Vanilloid Receptor 1. activation, % at 8.33 µM. AID 540275, 2011. actives 0.19% (n = 320,000). TRPV1-expressing cells, Fluo-8 calcium influx, agonist mode. Transient receptor potential cation channel subfamily V member 1 (Homo sapiens), Q8NER1; in the data active means activation above about 80%; inconclusive means between about 30% and that limit; further: 0% is about no effect
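Fluo-8 calcium influx in TRPV1-expressing cells, kinetic read (ex 480/em 520 nm). Compound added and read 3 min for agonist activity, followed by capsaicin at EC20 final and 2 min further read for enhancement.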
TRPML1 inh – qHTS for Inhibitors of the Human Mucolipin Transient Receptor Potential 1 (TRPML1); Mucolipin-1 (Homo sapiens), Q9GZU1; TRPML1-inducible cells, Ca2+ dye fluorescence, FDSS; stronger effect = lower value; inhibition of EC80 agonist-evoked calcium signal; activity change, negative = inhibition, % (test concentration not listed); actives 0.02% (n = 390,000); in the data active means activity change below about -50%; inconclusive means between about -30% and that limit;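 further: stimulus is agonist 54-4 at its EC80 concentration; on the % scale 0 is the no-effect control and ±100 the full control effect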
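Tet-induced TRPML1-DL cells loaded with Ca8 no-wash calcium dye were read kinetically on FDSS. Compound addition was followed by EC80 agonist 54-4 (4 uM final); inhibition was read over 110 s.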
TRPV1 PAM – HTS Assay for Compounds that Act as Potentiators of the Vanilloid Receptor 1; Transient receptor potential cation channel subfamily V member 1 (Homo sapiens), Q8NER1; TRPV1-expressing cells, Fluo-8 calcium influx, capsaicin EC20 potentiation; potentiation, % at 8.33 µM; actives 0.02% (n = 320,000); in the data active means potentiation above about 80%; inconclusive means between about 30% and that limit; further: 0% is about no effect
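Fluo-8 calcium influx in TRPV1-expressing cells, kinetic read (ex 480/em 520 nm). Compound added and read 3 min for agonist activity, followed by capsaicin at EC20 final and 2 min further read for enhancement.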
Active calls of the source: *; ? = inconclusive; · = no result shown; ! = not active in a repeat.

SMILES	TRPML1 ag	TRPV1 agonist	TRPML1 inh	TRPV1 PAM
O=c1oc2cc(O)ccc2cc1-c1nc2c(s1)CCc1ccccc1-2	83*	83*	-6	-13
CCN(CC)c1ccc(/C=C(/C#N)c2nc3ccc(C)cc3[nH]2)c(OC(C)C)c1	0	85*	-16	-7
COc1ccc(C(C)(C)C)cc1NC(=O)c1ccc2ncsc2c1	0	23	15	-3
CN(C(=O)CSc1nc2ccc(NC(=O)c3ccco3)cc2s1)c1ccccc1	0	·	36	·
Cc1ccc([N+](=O)[O-])c(C(=O)N/N=C/c2cccs2)c1	-1	83*	23	20
O=C(NCC1COc2ccccc2O1)c1cccs1 (centres undefined)	0	19	-9	-12
Cc1ccc(-n2ncc(C(=O)N3CCN(C4CCCCC4)CC3)c2C2CCN(C(=O)OC(C)(C)C)CC2)cc1C	69*	·	-15	·
CCc1ccccc1NC(=O)Cn1nc(-c2cc(C)ccc2C)c2c(c1=O)CCCC2	0	·	0	·
COc1cc(Cl)c(C)cc1NC(=O)c1cnc(N2CCCCC2)c2ccccc12	69*	·	-15	·
CC(C)(C)OC(=O)CNC(=O)c1[nH]cnc1C(=O)N[C@@H](Cc1ccccc1)C(=O)OC(C)(C)C	1	82*	32	-20
CC(C)c1nnc(N2C(=O)C(O)=C(C(=O)c3cccs3)C2c2ccccc2)s1 (centres undefined)	?	103*	9	-5
CCN1CCN(C(=O)c2cnn(-c3cccc(Cl)c3)c2C2CCN(C(=O)OC(C)(C)C)CC2)CC1	1	·	4	·
Cc1nn(Cc2ccc(Cl)cc2)c(C)c1NC(=O)CCCn1nc(C)c([N+](=O)[O-])c1C	2	93*	7	6
COc1cc(Cl)c(C)cc1NC(=O)c1cnc(N2CCOCC2)c2ccccc12	?	·	-30	·
C/C(=N\Nc1ccc2nncn2n1)c1ccco1	-1	3	0	-7
Cc1ccc(CNC(=O)c2cccc3c2C(=O)c2ccc(N4CCCCC4)cc2S3(=O)=O)cc1	50*	14	-7	1
O=C(NCC1COc2ccccc2O1)c1ccc(Br)s1 (centres undefined)	2	85*	-9	16
O=c1oc2ccc3ccccc3c2cc1-c1nnc(Nc2ccccc2F)s1	0	·	0	·
O=C(Nc1ccc(F)cc1)c1ccc2ncsc2c1	0	93*	6	-19
Cc1cc(N)c(NC2=CC(=O)CC(C)(C)C2)cc1C	60*	2	4	?
COc1ccc(CNC(=O)CCCc2ccccc2)cc1	0	·	12	·
CC(C)(C)OC(=O)N1CCC(c2c(C(=O)N3CCN(C4CCCCC4)CC3)cnn2-c2cccc(Cl)c2)CC1	92*	·	-23	·
COc1cccc(CNC(=O)CCCn2ccc3cc(S(=O)(=O)N4CCCC4)ccc32)c1	2	?	-4	-2
Cc1ccc2oc(C(=O)NCC3CCOCC3)c(C)c2c1	0	84*	-19	-12
O=c1oc2cc(O)ccc2cc1-c1nnc(Nc2ccccc2F)s1	71*	·	3	·
SMILES	TRPML1 ag	TRPV1 agonist	TRPML1 inh	TRPV1 PAM
S=c1[nH]nc(-c2ccccn2)n1/N=C/c1ccc(Br)s1	78*	-1	-30	5
CCOC(=O)c1cccc(NC(=O)c2ccc3nc(CCc4ccccc4)oc3c2)c1	2	·	5	·
Cc1ccnc(NC(=O)C2CCN(S(=O)(=O)c3ccc(Cl)c(C(F)(F)F)c3)CC2)c1	2	8	9	-2
COc1ccc(C2C(C(=O)c3cccs3)=C(O)C(=O)N2c2nnc(C)s2)cc1OC (centres undefined)	20	28	-11	-22
CC(Oc1ccc(Cl)cc1)C(=O)Nc1ccccc1N1CCOCC1 (centres undefined)	74*	·	-5	·
O=C(Nc1ccc(C(F)(F)F)cc1)c1ccccc1	-1	82*	32	14
CC1CCN(S(=O)(=O)c2ccc(Cl)cc2)CC1	0	0	-9	-17
CC(=O)c1ccc(NC(=O)c2ccc3snnc3c2)cc1	0	?	1	-10
Cc1ccc(-n2ncc(C(=O)N3CCN(c4cccc(C)c4)C(C)C3)c2C2CCN(C(=O)OC(C)(C)C)CC2)cc1 (centres undefined)	73*	·	-28	·
CCCCCC1CCC(C(=O)N2CCOCC2)CC1 (centres undefined)	0	94*	-8	0
CCOC(=O)/C=C1\CN(Cc2ccc(OC)cc2)S(=O)(=O)c2ccc(C(F)(F)F)cc21	0	·	·	·
CCN(CC)S(=O)(=O)c1cc(NC(=O)c2ccc(Br)s2)ccc1C	0	83*	17	-12
Cc1ccc(CNC(=O)c2cccc3c2C(=O)c2ccc(N4CCOCC4)cc2S3(=O)=O)cc1	6	2	24	1
CCc1ccc(NC(=O)CSc2nnc(-c3ccccc3)n2C)cc1	-2	·	·	·
COc1cc(/C=C/C(=O)CC(=O)/C=C/c2ccc(O)c(OC)c2)ccc1O	55*!	?	1	7
O=c1oc2ccccc2cc1-c1nc2c(s1)CCc1ccccc1-2	7	1	-20	-1
Cn1c(SCCOc2ccccc2)nnc1-c1ccc(NC(=O)CCc2ccccc2)cc1	0	·	·	·
COc1cccc(/C=C/C(=O)Nc2ccc3[nH]c(=O)[nH]c3c2)c1	0	93*	44	4
COc1cc(OC)c(-c2noc(C(=O)OC(C)(C)C)c2C(=O)OC(C)(C)C)c(OC)c1	1	?	-19	6
Cc1c(OCC(=O)N2CCC(C(N)=O)CC2)ccc2c1oc(=O)c1ccccc12	·	91*	·	7
CCC1CCCCN1CCCNC(=O)c1ccc2c(c1)N(Cc1ccccc1F)C(=O)c1ccccc1S2(=O)=O (centres undefined)	1	·	6	·
Cc1cccc(C(=O)Nc2cccc(C(=O)OCc3cc(=O)n4ccsc4n3)c2)c1	-1	·	-7	·
CCOc1ccc(CNC(=O)c2ccc3nc(CC)c(CC)nc3c2)cc1	1	·	6	·
CCc1ccc(OCCCC(=O)NCc2ccccc2)cc1	0	83*	-21	-12
CC(C)(C)OC(=O)N1CCC(c2c(C(=O)N3CCN(c4ncccn4)CC3)cnn2-c2ccc(F)cc2F)CC1	1	·	23	·
SMILES	TRPML1 ag	TRPV1 agonist	TRPML1 inh	TRPV1 PAM
O=C1N/C(=N\S(=O)(=O)Cc2ccccc2)S/C1=C/c1cc([N+](=O)[O-])ccc1O	74*	?	-4	9
COc1ccc(Nc2ncnc3c2oc2ccccc23)cc1	0	93*	10	-15
CCCCCCCC(=O)N/N=C(\C)c1ccc(O)cc1O	57*	5	-11	0
CCOC(=O)c1ccc(NC(=O)N2CCN(Cc3cccc(F)c3)CC2)cc1	2	81*	-5	9
Cc1ccc(C(=O)N2CCCCC2CCN2CCCCC2)cc1 (centres undefined)	0	·	-10	·
O=C(Nc1ccc(C(F)(F)F)cc1)c1ccc2ncsc2c1	0	90*	19	9
O=C(Nc1cc(F)ccc1F)c1cnn2c1NC(=C1CC1)C=C2C(F)F	0	·	·	·
